Reference: PubChem BioAssay AID1159580 (chemical genetic matrix, 2015)
Values joined by “and” are separate entries in the source; they are usually repeats but may differ in a detail not shown here. Identical values can stand only once. The whole screen tested about 5,500 compounds, of which about 2,000 (36%) were called active. About 18% were inconclusive and are not listed. Cut-off read from the data, not from the text of the source: active = normalized growth mostly below about 0.91 (no sharp cut-off); inconclusive = no clear call, values can overlap the other calls; inactive = mostly above about 0.92. This is one part of the list.

Experiment: chemical genetic growth profiling, strain panel (AID 1159580);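 note: tested at 20 µM; growth read once vehicle control cultures reached saturation at 30 °C; 1 = growth at the plate median or of vehicle wells; lower values mean less growth of the strain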
Conditions: S. cerevisiae deletion strains, growth OD

Measured: normalized growth

CCCn1c(=O)c2[nH]c(C3CCCC3)nc2n(CCC)c1=O
inactive: locus YAL013W, strain DEP1, stronger effect = lower value 0.992 | locus YAL021C, strain ccr4, stronger effect = lower value 1.01 | locus YAL026C, strain drs2, stronger effect = lower value 0.984 | locus YAL030W, strain snc1, stronger effect = lower value 0.973 | locus YAL040C, strain CLN3, stronger effect = lower value 0.995 | locus YBL061C, strain skt5, stronger effect = lower value 0.989 | locus YBR009C, strain hhf1, stronger effect = lower value 0.969 | locus YBR021W, strain FUR4, stronger effect = lower value 1.01 | locus YBR023C, strain chs3, stronger effect = lower value 0.986 | locus YBR171W, strain sec66, stronger effect = lower value 0.976 | locus YBR229C, strain ROT2, stronger effect = lower value 0.992 | locus YBR231C, strain swc5, stronger effect = lower value 0.984 | locus YBR279W, strain paf1, stronger effect = lower value 1 | locus YCL011C, strain gbp2, stronger effect = lower value 0.986 | locus YCL016C, strain dcc1, stronger effect = lower value 0.98 | locus YCL029C, strain bik1, stronger effect = lower value 0.959 | locus YCL061C, strain MRC1 (second series), stronger effect = lower value 0.999 | locus YCL061C, strain MRC1, stronger effect = lower value 0.977 | locus YCL069W, strain vba3, stronger effect = lower value 0.98 | locus YCR088W, strain abp1, stronger effect = lower value 0.983 | locus YDL005C, strain med2, stronger effect = lower value 0.992 | locus YDL035C, strain GPR1, stronger effect = lower value 0.981 | locus YDL040C, strain nat1, stronger effect = lower value 0.984 | locus YDL074C, strain BRE1, stronger effect = lower value 0.973 | locus YDL101C, strain DUN1, stronger effect = lower value 0.992 | locus YDL134C, strain PPH21, stronger effect = lower value 0.993 | locus YDL185W, strain tfp1, stronger effect = lower value 0.926 | locus YDL192W, strain arf1, stronger effect = lower value 0.977 | locus YDR001C, strain nth1, stronger effect = lower value 0.986 | locus YDR069C, strain doa4, stronger effect = lower value 0.976 | locus YDR101C, strain arx1, stronger effect = lower value 0.976 | locus YDR137W, strain rgp1, stronger effect = lower value 0.954 | locus YDR150W, strain NUM1, stronger effect = lower value 0.968 | locus YDR159W, strain sac3, stronger effect = lower value 0.968 | locus YDR162C, strain NBP2, stronger effect = lower value 0.998 | locus YDR195W, strain ref2 0.947 | locus YDR297W, strain sur2, stronger effect = lower value 0.99 | locus YDR318W, strain mcm21, stronger effect = lower value 0.964 | locus YDR334W, strain swr1, stronger effect = lower value 0.988 | locus YDR335W, strain msn5, stronger effect = lower value 0.987 | locus YDR363W, strain ESC2, stronger effect = lower value 1.01 | locus YDR388W, stronger effect = lower value 0.96 | locus YDR392W, strain spt3, stronger effect = lower value 0.839 | locus YDR502C, strain sam2, stronger effect = lower value 0.98 | locus YEL003W, strain gim4, stronger effect = lower value 0.985 | locus YEL037C, strain rad23, stronger effect = lower value 0.991 | locus YEL061C, strain CIN8 (second series), stronger effect = lower value 0.987 | locus YEL061C, strain CIN8, stronger effect = lower value 0.994 | locus YER002W, strain NOP16, stronger effect = lower value 1.01 | locus YER015W, strain faa2, stronger effect = lower value 1 | locus YER016W, strain bim1, stronger effect = lower value 0.98 | locus YER110C, stronger effect = lower value 0.949 | locus YER111C, strain swi4, stronger effect = lower value 0.993 | locus YER155C, strain BEM2 (second series), stronger effect = lower value 0.921 | locus YER155C, strain BEM2, stronger effect = lower value 0.995 | locus YER167W, strain BCK2, stronger effect = lower value 0.971 | locus YFR010W, strain ubp6, stronger effect = lower value 0.992 | locus YGL078C, strain dbp3, stronger effect = lower value 0.967 | locus YGL086W, strain mad1, stronger effect = lower value 0.98 | locus YGL167C, strain pmr1, stronger effect = lower value 0.982 | locus YGL173C, strain kem1, stronger effect = lower value 0.983 | locus YGL227W, strain vid30, stronger effect = lower value 0.98 | locus YGL240W, strain doc1, stronger effect = lower value 0.989 | locus YGL248W, strain PDE1, stronger effect = lower value 0.995 | locus YGL253W, strain hxk2, stronger effect = lower value 0.992 | locus YGR078C, strain PAC10, stronger effect = lower value 0.985 and 0.986 | locus YGR135W, strain pre9, stronger effect = lower value 1 | locus YGR229C, strain SMI1, stronger effect = lower value 0.996 and 0.953 | locus YGR252W, strain gcn5, stronger effect = lower value 0.926 | locus YHR013C, strain ard1, stronger effect = lower value 0.928 | locus YHR027C, strain rpn1, stronger effect = lower value 0.988 | locus YHR030C, strain SLT2, stronger effect = lower value 0.984 | locus YHR079C, strain IRE1 (second series), stronger effect = lower value 0.975 | locus YHR094C, strain hxt1, stronger effect = lower value 0.963 | locus YHR129C, strain ARP1, stronger effect = lower value 0.985 | locus YHR142W, strain chs7, stronger effect = lower value 0.988 | locus YHR200W, strain rpn10, stronger effect = lower value 0.963 | locus YIL066C, strain RNR3, stronger effect = lower value 0.972 | locus YIL073C, strain SPO22, stronger effect = lower value 0.914 | locus YIL125W, strain kgd1, stronger effect = lower value 0.985 | locus YIR030C, strain dcg1, stronger effect = lower value 0.977 | locus YJL092W, strain hpr5, stronger effect = lower value 1 | locus YJL095W, strain BCK1 (second series), stronger effect = lower value 0.981 | locus YJL095W, strain BCK1, stronger effect = lower value 0.996 | locus YJL115W, strain asf1, stronger effect = lower value 0.994 | locus YJL129C, strain trk1, stronger effect = lower value 0.943 | locus YJL134W, strain LCB3, stronger effect = lower value 0.979 | locus YJL154C, strain vps35, stronger effect = lower value 0.979 | locus YJL164C, strain tpk1, stronger effect = lower value 0.988 | locus YJL166W, strain qcr8, stronger effect = lower value 0.988 | locus YJL168C, strain set2, stronger effect = lower value 0.971 | locus YJL187C, strain SWE1 (second series), stronger effect = lower value 0.982 | locus YJL187C, strain SWE1, stronger effect = lower value 0.995
